Measurements published in PubChem BioAssay AID463082 (The Scripps Research Institute Molecular Screening Center, 2010).
Among all 330,000 compounds or so, about 4,900 (1.5%) were called active. The sample holds actives, similar compounds and a random draw of the others, so the mix is not that of the screen. Unmarked numbers belong to inactive results.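 The calls were made as follows: active = inhibition above the mean inhibition across the screen plus 3 SD (cut at about 25% in these data); inactive = the rest.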

Each compound was assayed against Platelet-activating factor acetylhydrolase (Homo sapiens) (UniProt Q13093) (assay: inhibition of plasma PAF acetylhydrolase – biochemical, fluorescence polarization, human, primary screen (AID 463082;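 also: inhibitors block binding of the rhodamine activity-based probe so polarization drops; 0% = enzyme with DMSO and 100% = wells lacking pPAFAH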)). Settings: recombinant pPAFAH, FP-rhodamine probe fluorescence polarization; at 3.39 µM; stronger effect = higher value.
Sequence of Platelet-activating factor acetylhydrolase (Homo sapiens) (Q13093 whole entry, looked up): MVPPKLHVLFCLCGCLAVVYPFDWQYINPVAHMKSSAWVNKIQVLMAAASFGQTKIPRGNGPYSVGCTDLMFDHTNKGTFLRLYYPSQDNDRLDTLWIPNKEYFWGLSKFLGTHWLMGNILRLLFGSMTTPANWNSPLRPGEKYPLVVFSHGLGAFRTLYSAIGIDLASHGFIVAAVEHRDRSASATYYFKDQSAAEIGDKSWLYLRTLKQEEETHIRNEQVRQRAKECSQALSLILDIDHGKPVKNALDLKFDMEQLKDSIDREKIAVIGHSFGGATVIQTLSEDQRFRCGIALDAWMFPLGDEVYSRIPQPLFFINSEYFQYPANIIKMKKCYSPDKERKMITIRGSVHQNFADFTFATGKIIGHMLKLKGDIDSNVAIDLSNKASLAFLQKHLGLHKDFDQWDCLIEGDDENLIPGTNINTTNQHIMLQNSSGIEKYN
With `CC(=O)Nc1ccc(S(=O)(=O)N2CCN(C(=O)c3ccccc3F)CC2)cc1` the inhibition was -5.31%. `Cc1ccsc1C(=O)NNC(=O)COc1ccc(Br)cc1` gave an inhibition of 5.73%. In the case of `O=C(CC1N=C2c3ccccc3N=C(SCc3ccccc3Cl)N2C1=O)NCc1ccco1` (centres undefined), the inhibition is reported as 6.79%. `Clc1ccccc1CSc1nnc(-c2ccco2)c(-c2ccco2)n1` was tested, and the inhibition was 74.6% (active). `C=CCn1c(=S)[nH]c2scc(-c3ccco3)c2c1=O` was tested, and the inhibition was 42.6% (active). `Cc1ccc(-n2nc3ccc(NC(=O)/C=C/c4ccco4)cc3n2)cc1C` was tested, and the inhibition was -3.71%. With `Cc1cc2nc(C(F)(F)F)cc(-c3cccs3)n2n1` the inhibition was -3.12%. In the case of `CCOc1ccc(NS(=O)(=O)c2ccc(C(=O)NC3CCN(Cc4ccccc4)CC3)cc2)cc1`, the inhibition is reported as 24.1%. `CCc1cccc(C)c1NS(=O)(=O)c1c(C)nc2sccn2c1=O` gave an inhibition of 1.67%. In the case of `C=CCN1C=C2C(=O)C(C)(OC(=O)CCc3ccccc3)C(=O)C=C2C=C1c1ccc(C#N)cc1` (centres undefined), the inhibition is reported as 12.6%. In the case of `Cc1cc(C(=O)CSc2nc(N)cc(=O)[nH]2)c(C)n1CCc1ccc(Cl)cc1`, the inhibition is reported as 69.6% (active). Compound `COc1ccc(S(=O)(=O)N(C)CC(=O)N2CCCC2)cc1` has an inhibition of -1%. In the case of `C=CCNC(=O)C1CC2c3ccccc3C1c1ccccc12` (centres undefined), the inhibition is reported as 3.92%. In the case of `CCN(CCCNC(=O)c1ccc2c(c1)NC(=O)CN2C)c1cccc(C)c1`, the inhibition is reported as 28% (active). `Cc1ccc2nc(SCC(=O)Nc3cccc4ccccc34)nc(=O)n2c1` gave an inhibition of 3.47%. Work on `Cc1cc(=O)oc2c(C)c(OCC(=O)NCCc3ccc(S(N)(=O)=O)cc3)ccc12` yielded an inhibition of 1.13%. `CCOC(=O)C1C(=O)OC2(CCCC2)C1C(=O)OCC` (centres undefined) was tested, and the inhibition was -0.69%. `CCc1nc2sc(C(=O)O)c(N)c2c2c1CCCC2` showed an inhibition of 1.17%. Compound `N#CCc1c(C#N)c(N)nc(N2CCCC2)c1C#N` has an inhibition of -3.2%. Compound `COc1ccccc1C(CNC(=O)c1cccc(NS(=O)(=O)c2ccc(Br)cc2)c1)N(C)C` (centres undefined) has an inhibition of 4.01%. With `Cc1ccc(-n2c(C)cc(/C=C(\C#N)C(=O)NCC3CCCO3)c2C)cc1` (centres undefined) the inhibition was 68.5% (active). For `CC(C)C1N=C2c3ccccc3N=C(SCC(=O)c3ccc(O)c(O)c3)N2C1=O` (centres undefined), the inhibition was 55.4% (active). With `COc1ccc(NC(=O)CNC(=O)Cc2ccccc2)cc1OC` the inhibition was 1.61%. For `C=C(C)CNC(=O)c1ccc(OC2CCN(C(=O)COC)CC2)cc1`, the inhibition was -1.41%. `Fc1ccc(-n2c(Cc3ccccc3)nnc2SCc2nc(-c3ccc(Cl)cc3)no2)cc1` gave an inhibition of 8.28%. In the case of `NNC(=O)c1oc2nc(-c3ccccc3)cc(-c3ccco3)c2c1N`, the inhibition is reported as 37.4% (active). `CC(=O)Nc1ccc(S(=O)(=O)Nc2ccc(N3CCCCC3)cc2)cc1` was tested, and the inhibition was 27.6% (active). With `Cc1ccc(C(=O)O)cc1-c1ccc(/C=C2\SC(=O)N(CC(=O)Nc3ccc4c(c3)OCO4)C2=O)o1` the inhibition was 30.2% (active). For `COc1ccc(C(=O)NC(=S)Nc2ccccc2N2CCN(S(C)(=O)=O)CC2)cc1OC`, the inhibition was 51.7% (active). For `CCOc1ccc(OCC)c(-c2c(=O)n(OCc3ccc(Cl)cc3)c3ccccc3[n+]2[O-])c1`, the inhibition was 5.98%. `O=[N+]([O-])c1ccc(N2CCN(S(=O)(=O)c3ccccc3)CC2)cc1N1CCc2ccccc2C1` gave an inhibition of -4.15%. With `COc1ccc(/C=C(\NC(=O)c2ccccc2)C(=O)NCCN2CCOCC2)cc1OC` the inhibition was 4.35%. With `Cc1ccc(NS(=O)(=O)c2ccc(N/N=C/c3ccccc3OCC(=O)O)c([N+](=O)[O-])c2)c(C)c1` the inhibition was 88.4% (active). `Cc1cc(N2CCCC2)ccc1NC(=O)COc1ccc(Cl)cc1` was tested, and the inhibition was 27.4% (active). `O=C(Oc1cccc(C(=S)N2CCOCC2)c1)c1cccc(Cl)c1` was tested, and the inhibition was 7.68%. With `Cc1c(S(=O)(=O)NCc2ccccc2)c(=O)n(C)c(=O)n1C` the inhibition was 3.56%. For `CC(CC(=O)Nc1ccc(F)cc1F)S(=O)(=O)c1ccc2c(c1)NC(=O)CO2` (centres undefined), the inhibition was 0.8%. For `Cc1ccc(S(=O)(=O)NCC(=O)NNC(=O)c2ccc(Br)cc2)cc1C`, the inhibition was -3.03%. `Cc1cccc(-n2c(C)cc(/C=N/NC(N)=S)c2C)c1` gave an inhibition of -4.16%. In the case of `O=C(CN1C(=O)NC2(CCCCC2)C1=O)N1CCN(C(=O)c2cccs2)CC1`, the inhibition is reported as 2.46%. Work on `N/C(=N\S(=O)(=O)c1ccc(Cl)cc1)N1CCOCC1` yielded an inhibition of 7.38%. `Cc1nn(CC(=O)Nc2ccc3c(c2)OCO3)c(C)c1[N+](=O)[O-]` was tested, and the inhibition was -3.11%. `COc1ccc(S(=O)(=O)NCc2cccnc2)cc1NC(=O)c1ccc(C)cc1` was tested, and the inhibition was 0.8%. For `CC(C)c1ccc(Nc2nnc(SCC(=O)c3nnc(-c4ccccc4)o3)s2)cc1`, the inhibition was 30.8% (active). For `Cc1cc(C(=O)N/N=C/c2ccc(O)c([N+](=O)[O-])c2)c(C)n1-c1ccc(F)cc1`, the inhibition was 33.4% (active). In the case of `COc1ccc(OC)c(-c2csc(NC(=O)COC(=O)C3CC3)n2)c1`, the inhibition is reported as 5.42%. `O=C(Nc1ccccc1F)c1ccccc1-c1ccc(C(F)(F)F)cc1` was tested, and the inhibition was 0.76%. `COc1ccc(C(CNC(=O)c2cccc(S(=O)(=O)Nc3ccccc3Cl)c2)N2CCOCC2)cc1` (centres undefined) was tested, and the inhibition was -3.75%. Compound `Cc1cc(O)c(Sc2ccccc2)c(=O)o1` has an inhibition of 3.25%. Work on `CONc1nc2nonc2nc1NOC` yielded an inhibition of 4.61%. `CC(=O)N1CCc2cc(Br)cc(S(=O)(=O)CCC(=O)Nc3c(C)n(C)n(-c4ccccc4)c3=O)c21` showed an inhibition of 7.96%. Compound `Cc1ccccc1OCC(=O)NNC(=O)c1cc(S(=O)(=O)N(C)C)ccc1N1CCCC1` has an inhibition of -0.66%. In the case of `O=C(Nc1ccc(OC(F)(F)F)cc1)c1ccc2c(c1)no[n+]2[O-]`, the inhibition is reported as 25.4% (active). For `Cc1ccc(N2NC(=O)/C(=C/C=C/c3ccco3)C2=O)cc1C`, the inhibition was 21.3%. `O=[N+]([O-])c1ncc(Br)cc1Nc1ccccc1` was tested, and the inhibition was 0.58%. In the case of `O=C(Nc1ccccc1)c1ccc2nsnc2c1`, the inhibition is reported as -5.05%. Work on `COc1ccccc1C(=O)NC(=S)Nc1ccccc1N1CCCCC1` yielded an inhibition of 5.28%. For `O=C(O)/C(=C/c1cccnc1)NC(=O)c1ccccc1`, the inhibition was -3.24%. In the case of `CN(C)c1ccc(C(=S)N2CCN(C(=S)Nc3ccc(Cl)cc3)CC2)cc1`, the inhibition is reported as 1.77%. With `COc1ccc(-c2cc(=O)oc3cc(OCC(=O)N(C)C4CCS(=O)(=O)C4)ccc23)cc1` (centres undefined) the inhibition was 2.24%. `COc1cccc(-c2coc3cc4oc(=O)c(CC(=O)O)c(C)c4cc23)c1` was tested, and the inhibition was 2.78%. `CCOC(=O)c1c(C)oc2ccc(OCC(=O)N(CC)CC)cc12` gave an inhibition of -9.45%. With `CCN(CC)C(=O)[C@H]1C[C@H](CC(=O)NCC23CC4CC(CC(C4)C2)C3)C(=O)N2CCc3c([nH]c4cc(CCC(=O)N(C)C)ccc34)[C@]12C` the inhibition was 27.5% (active). Compound `CCCCNC(=O)C(C)N(CCN(C)C)C(=O)CCCN1C(=O)NC(c2ccc(Cl)cc2)C(C(=O)OCc2ccccc2)=C1C` (centres undefined) has an inhibition of 8.55%. Work on `C=CCOc1ccc(/C=C/C(=O)OCC(=O)NC2CCCCCC2)cc1` yielded an inhibition of 12%. In the case of `CN(C)C(=O)c1nc2ccc(Cl)cn2c1CNCc1cccc(OC(F)(F)F)c1`, the inhibition is reported as 27.7% (active). Compound `NCCN1CCN2C(=O)CN(C(=O)c3ccccc3)CC12` (centres undefined) has an inhibition of 0.84%. With `CC(Oc1ccc(F)cc1F)C(=O)/C=C/N(C)C` (centres undefined) the inhibition was 0.46%. With `C=CCNC(=O)COC(=O)c1ccccc1C(=O)N(C)C1CCCCC1` the inhibition was -0.67%. With `CCOC(=O)C1=C(C)OC(N)=C(C#N)C1c1cncc(-c2ccc(F)cc2)c1` (centres undefined) the inhibition was 2.24%. Compound `COc1cc2c(C(=O)O)c(C)n(C)c2c2ccccc12` has an inhibition of 8.22%. `CC(=O)Nc1ccc(S(=O)(=O)Nc2ccc(-c3ccc4nnc(C)n4n3)cc2)cc1` gave an inhibition of 3.56%. `CC(Oc1ccc(Br)cc1)C(=O)NCC(c1ccco1)N1CCCCC1` (centres undefined) showed an inhibition of 1.84%. In the case of `CCN(Cc1ccccc1)C(=O)CSc1nc(C)cc2c1C(=O)OC2`, the inhibition is reported as 7%. `CCN(CC)S(=O)(=O)c1ccc(N2CCN(C)CC2)c(NC(=O)Nc2ccccc2F)c1` was tested, and the inhibition was 33.1% (active). `CC[C@]12c3[nH]c4cc(CCC(=O)N(C)C)ccc4c3CCN1C(=O)[C@@H](CC(=O)NCCCn1ccnc1)C[C@@H]2C(=O)N1CCN(C(=O)C2CC2)CC1` gave an inhibition of -6.7%. In the case of `CC1CCCCC1NC(=O)COC(=O)Cc1ccc(Cl)cc1` (centres undefined), the inhibition is reported as 35.3% (active). Work on `Cc1ccc(CNC(=O)COc2ccc(S(=O)(=O)NC(C)C)cc2)cc1` yielded an inhibition of -3.29%. For `O=C(CO/N=C/c1ccccc1O)NNC(=O)c1ccccc1Cl`, the inhibition was 0.6%. Compound `O=C(COC(=O)Cc1ccc(Br)cc1)Nc1ccc(N2CCOCC2)cc1` has an inhibition of 6.93%. Compound `CC(C)N(C(=O)[C@H]1C[C@H](CC(=O)NCCC2=CCCCC2)C(=O)N2CCc3c([nH]c4cc(CCC(=O)N(C)C)ccc34)[C@]12C)C(C)C` has an inhibition of 16.4%. With `O=C(COC(=O)c1ccco1)NCc1ccc(Cl)cc1` the inhibition was 0.66%. For `O=C(Cn1ncc2c3ccccc3n(Cc3ccccc3)c2c1=O)NCc1ccccn1`, the inhibition was -0.14%. For `CCc1ccc(CN2C(=O)c3ccccc3C2C(=O)NCC2CCCO2)cc1` (centres undefined), the inhibition was 7.1%. Work on `CN(CC(=O)Nc1ccc(OC(F)(F)F)cc1)C(=O)C1CCC1` yielded an inhibition of 2.02%. `Cc1cccc(C)c1Nc1nnc(SCC(=O)Nc2sccc2C#N)s1` was tested, and the inhibition was 27.6% (active). Work on `NC(=O)c1ccsc1NC(=O)COC(=O)COc1ccc(C=O)cc1` yielded an inhibition of 7.9%. For `CCCCn1c(N)c(N(CC(C)C)C(=O)c2cnc(C)cn2)c(=O)[nH]c1=O`, the inhibition was 7.57%. Work on `COc1ccc(S(=O)(=O)Nc2cccc3c2O[C@H](CN(C)S(=O)(=O)c2ccc(OC)cc2)[C@@H](C)CN([C@H](C)CO)C3=O)cc1` yielded an inhibition of 3.76%.
